Experimental findings from PubChem BioAssay (NCI) are described below.

Experiment in all cases: NCI-60 one-dose screen, 48 h (100 = growth as untreated, 0 = no growth, -100 = all killed)
Common to all, as to settings: 10 µM unless noted

Test [1] relates to NCI-H23 lung.
The test system of test [2] is NCI-H226 lung.
Test [3] has as its system NCI-H322M lung.
Test [4] has as its system HOP-62 NSCLC.
Test [5] deals with NCI-H460 lung.
Test [6] deals with HOP-92 NSCLC.
The test system of test [7] is NCI-H522 lung.
Test [8] deals with A549/ATCC NSCLC.
The test system of test [9] is 786-0 renal.
Test [10] deals with COLO 205 colon.
In test [11] the test system is DU-145 prostate.
Test [12] deals with K-562 leukemia.
The subject of test [13] is MALME-3M melanoma.
For test [14], the system named is MDA-MB-231 breast.
The test system of test [15] is SF-268 CNS.
Test [16] deals with SF-295 CNS.
For test [17], the system named is SF-539 CNS.
The subject of test [18] is UACC-257 melanoma.
In test [19] the test system is M14 melanoma.

Compounds without any hit were thinned out: in the full panel of roughly 83,000, 20% have a hit.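 Step 1: grow cells in 96-well plates. Step 2: add test compound at a single concentration. Step 3: incubate 48 h. Step 4: record percent growth.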 Values without a mark were called inactive. Activity calls are given as the source filed them. Rule for the calls: active = growth percent below 10; inactive = the rest.

In the case of `COc1ccc(C2CC(c3cccc(Nc4ccncc4)c3)=NN2c2ccccc2)cc1` (configuration not stated), the growth in test [1] was 82.8%; in [2], 94.7%; in test [3], 68.2%; in [4] it was 43.9%; in [5] it was -40.8% (active); in test [6], 47.6%. Moreover, the growth in test [7] is 39.9%; in test [8], 39.9%; in [9] it was -4.64% (active); in [10] it was -55% (active); in [11], 42.2%; in [12], 1.17% (active). Besides, the growth in test [13] was -70% (active); in [14], 62.5%; in [15] it was 72.2%; in [16], 64%; in test [17], 59.7%; in test [18], -35.6% (active). In test [19], the growth was -46% (active).

Regarding `N/C(=N\N=C\c1cc2ccccc2[nH]1)N/N=C/c1cc2ccccc2[nH]1`, the growth in test [1] was 96.3%; in test [2] it was 93.7%; in [3] it was 100%; in test [4], 95.7%; in [5] it was 95.7%; in [6] it was 76.6%. Moreover, the growth is 98% in [7]; 101% in test [8]; 98.7% in test [9]; 102% in [10]; 112% in test [11]; 61.6% in test [12]. The growth in [13] is 87.9%; in [14], 99.9%; in test [15], 103%; in test [16], 111%; in test [17] it was 104%; in test [18], 107%. In addition, the growth in test [19] is 99.4%.

For the molecule `CCNC(=O)c1[nH]cc(-c2ccc(OC)cc2)c1-c1cc(OC)c(OC)c(OC)c1`, the growth was 60.3% in test [1]; 83% in test [2]; 51.6% in [3]; 45% in [4]; 13.7% in [5]; 8.85% (active) in test [6]. Also, the growth was 17.6% in test [7]; 51.1% in test [8]; 47.5% in test [9]; 32.5% in [10]; 69.3% in test [11]; 12.1% in test [12]. Also, the growth in [13] was 35.4%; in [14], 74.5%; in test [15], 58.8%; in [16], 30.3%; in [17] it was 29.1%; in test [18], 81.3%. The growth in test [19] was 51.4%.

As to `O=S(=O)(c1cccc(NC2=Nc3cccc4cccc2c34)c1)N1CCCC1`, the growth in test [1] is 60.8%; in test [2], 62.3%; in [3] it was 80.1%; in [4], 91.5%; in test [5] it was 50.7%; in test [6], -3.41% (active). Moreover, the growth in [7] was 75.3%; in test [8], 66.3%; in test [9], 82.9%; in [10], 95.6%; in [11] it was 90.4%; in test [12], 19.3%. Moreover, the growth in test [13] is 64.1%; in [14] it was 77.1%; in test [15], 79.1%; in test [16], 59%; in test [17], 74.9%; in [18], 64.9%. The growth in test [19] is 69.5%.

As to `O=C(N/N=C/c1ccc(F)cc1)c1ccccc1Nc1cccc(C(F)(F)F)c1`, the growth in test [1] was 104%; in test [2], 95.8%; in [3], 111%; in test [4], 109%; in [5], 101%; in test [6], 76.4%. For the same molecule, the growth in test [7] is 92.8%; in test [8], 53.3%; in test [9] it was 95.5%; in test [10] it was 120%; in test [11], 96.8%; in [12], 83.9%. The growth was 111% in test [13]; 117% in test [14]; 82.6% in [15]; 121% in [16]; 109% in [17]; 105% in [18]. In [19], the growth is 95%.

In the case of `COc1ccc(C(=O)c2cc3c(N)c(C(=O)Nc4cccc(OC)c4)sc3nc2C)cc1`, the growth is 33.8% in test [1]; 68% in [2]; 58.7% in test [3]; 41.5% in test [4]; 7.07% (active) in test [5]; 85.3% in test [6]. Moreover, the growth is -16% (active) in test [7]; 25.3% in [8]; 50.7% in test [9]; -3.22% (active) in test [10]; 16.2% in test [11]; 8.3% (active) in [12]. Besides, the growth in test [13] was 55.6%; in [14], 15.5%; in test [15], 39%; in [16] it was 24.2%; in test [17], -16.3% (active); in [18], 71.3%. The growth in test [19] was 13.1%.

`COc1ccc(Cn2nc3c(c2-c2cc(OC)c(OC)c(OC)c2)-c2oncc2CC3)cc1`: the growth in [1] is 79.8%; in [2] it was 106%; in [3], 99%; in test [4], 96.7%; in test [5] it was 107%; in test [6], 78.2%. Further, the growth in test [7] is 12.7%; in [8], 95.2%; in test [9] it was 85.1%; in test [10], 99.1%; in test [11], 105%; in [12] it was 39.9%. The growth in [13] was 93.7%; in [14], 65.8%; in test [15], 96.7%; in [16] it was 77.2%; in test [17], 89.1%; in test [18] it was 104%. Further, in test [19], the growth is 84.6%.

For `COc1ccc(C(=O)c2cc3c(N)c(C(=O)Nc4cccc(Cl)c4)sc3nc2C)cc1`, the growth is 35.1% in test [1]; 61.9% in [2]; 57.2% in test [3]; 44.9% in test [4]; 13.1% in [5]; 86.9% in test [6]. Besides, the growth in test [7] is -4.67% (active); in test [8], 32.3%; in test [9] it was 51.6%; in [10], -1.48% (active); in [11], 18%; in test [12], 6.91% (active). In addition, the growth is 51.2% in test [13]; 28.4% in test [14]; 44.7% in test [15]; 31.3% in test [16]; -15.5% (active) in test [17]; 71.4% in test [18]. In [19], the growth was 17.9%.
